# Compound activity from PubChem.
# Statin myotox sup – protects C2C12 myotubes from simvastatin toxicity | AID 602340 | rescue of ATP level, % at 7.49 µM | hit rate 0.78% among 330,000 | ATP luminescence, 48 h; scaled: DMSO 0, geranylgeraniol control 100;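 active means mean ATP rescue above about 67%, or every replicate alone reaching that limit, limit read from the data, passing the limit was not always enough; inconclusive means no clear call, values can overlap the other calls; inactive means mean under the limit and some replicate under it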;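 further: myotubes were challenged with 10 µM simvastatin during compound exposure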
# FXN GAA850 act – frataxin GAA850 promoter activation; AID 540364; hit rate 0.56% among 360,000; HEK293 lucGAA850 FXN promoter luciferase reporter, 24 h; percent of 10 µM SAHA response; activation, % at 6 µM;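 active means activation above the average of all compounds screened plus 3 SD, cutoff fixed separately per campaign, cut at about 7.5% in these data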;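 further: 0% = DMSO wells and 100% = 10 µM SAHA wells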
# Wnt bcat act – activators of Wnt/beta-catenin signaling | AID 743398 | Wnt/beta-catenin reporter cell assay, activator, plate reader | activation, % at 9.35 µM | hit rate 1.2% among 300,000; in the data active means activation above about 30%, passing the limit was not always enough; inconclusive means no clear call, values can overlap the other calls;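 further: 0% = neutral control wells and 100% = positive control wells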
# MITF TRPM1 HTS – increases MITF-driven TRPM1 promoter luciferase signal; SK-MEL-5 TRPM1-promoter luciferase, 24 h; % of positive control, neutral wells = 0; activation, % at 12.5 µM; hit rate 0.75% among 300,000; AID 588334;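 active means mean activation of at least 80% with every replicate also reaching 80%; inconclusive means mean reaches 80% but some replicate falls short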;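 further: 0% = neutral control wells and 100% = parthenolide positive control wells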
# esBAF inh – blocks esBAF chromatin remodeling in mouse ES cells; hit rate 2% among 350,000; reporter increase, % at 12.5 µM; AID 602393; Bmi1-luciferase knock-in reporter, 24 h; 100% = twice the neutral-well signal; in the data active means activation above about 40%; inconclusive means no clear call, values can overlap the other calls;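 further: 0% = median of the plate's neutral control wells and 100% = double that signal; a rise in the Bmi1 reporter signal indicates esBAF inhibition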
# Numbers without * were called inactive; u = inconclusive; x = no result shown. In the library only some 3.3% were active in any assay of this set; here they are far more common.
SMILES,Statin myotox sup,FXN GAA850 act,Wnt bcat act,MITF TRPM1 HTS,esBAF inh
CCCNC(=O)c1ccc(COc2ccc(Cl)cc2)o1,-11,0,-1,0,-7
CC(C)(C)OC(=O)C[C@@H]1C/C=C\C[C@@H](CC(=O)N[C@H](CO)Cc2ccccc2)C(=O)N2CCC[C@@H]2COC1=O,13,0,56*,1,2
CCCCN1CC(O)=C(c2nc3ccccc3[nH]2)C1=N,-38,6,22,65,58*
CCNc1nc(SCc2ccccc2)nc(N2CCOCC2)n1,99*,5,-3,12,-1
CC(=O)Nc1ccc(NC(=O)CN(c2ccc(C34CC5CC(CC(C5)C3)C4)cc2)S(C)(=O)=O)cc1,25,9.5*,2,9,20
COc1ccc(NC(=O)N(C)C[C@@H]2Oc3ccc(NC(=O)CCC(F)(F)F)cc3CC(=O)N([C@@H](C)CO)C[C@H]2C)cc1,-8,x,x,x,2
COc1ccc(N2C(=O)CSC23CCCCC3)cc1,-36,2,-2,-1,2
C[C@H]1CN([C@@H](C)CO)C(=O)c2cc(NS(=O)(=O)c3ccccc3)ccc2O[C@@H]1CN(C)S(=O)(=O)c1ccc(Cl)cc1,4,x,x,x,0
C[C@H]1CN([C@@H](C)CO)C(=O)c2cc(-c3ccncc3)cnc2O[C@H]1CN(C)C(=O)NC1CCCC1,6,x,x,x,-3
CN1C(=O)c2cc(NC(=O)C3CCOCC3)ccc2OC[C@H]2O[C@H](CC(=O)NCc3ccc4c(c3)OCO4)CC[C@H]21,-7,x,x,x,0
CSCC(=O)N1CCc2ccc(NC(=O)c3ccccc3Cl)cc2C1,3,1,15,47,66*
CCOC(=O)c1cccc(NC(=O)c2cccs2)c1,4,-2,x,31,15
CCC(=O)N(C)C[C@@H]1Oc2cc(C#Cc3ccncc3)ccc2S(=O)(=O)N([C@@H](C)CO)C[C@@H]1C,16,x,x,x,3
COc1ccc(CN2C[C@@H](C)[C@@H](OC)CN(C)C(=O)c3cc(NC(=O)C4CC4)ccc3OC[C@H]2C)cc1,9,x,x,x,-14
CCCNC(=O)Nc1ccc2c(c1)C(=O)N(C)C[C@H](OC)[C@@H](C)CN(Cc1ccccc1)[C@@H](C)CO2,-21,x,x,x,3
COc1ccccc1CNC(=O)c1c(-c2ccccc2Cl)noc1C,7,3,0,4,2
C[C@@H]1CN([C@H](C)CO)S(=O)(=O)c2ccc(C#CC3CCCC3)cc2O[C@H]1CN(C)Cc1cccnc1,-148,x,x,x,-1
COc1ccccc1CNC(=O)C[C@H]1C[C@@H]2c3cc(NC(=O)c4cccnc4)ccc3O[C@@H]2[C@@H](CO)O1,5,x,x,x,-1
CCCNC(=O)N[C@H]1C=C[C@H](CC(=O)NC2CCC2)O[C@H]1CO,-2,x,x,x,0
CCOC(=O)Cc1csc(NC(=O)c2ccc(C)o2)n1,-2,-1,x,14,15
CCc1nc(C)cn1S(=O)(=O)c1ccc(Br)cc1,5,0,51*,-5,-3
COc1ccc(-c2cn(CC3CCCCC3)nn2)cc1,3,6,18,88*,67*
COC(=O)c1ccccc1COn1c(=O)c(C)[n+]([O-])c2ccccc21,105*,-1,x,6,-2
O=C(COc1ccccc1)Nc1ccc(S(=O)(=O)N2CCCC2)cc1,116*,1,-5,19,6
O=C(N/N=C/c1ccc([N+](=O)[O-])o1)c1sc2ccccc2c1Cl,x,-5,32*,-77,x
SMILES,Statin myotox sup,FXN GAA850 act,Wnt bcat act,MITF TRPM1 HTS,esBAF inh
Cc1ccc(NC(=O)CC(=O)c2ccccc2)cc1C,-5,4,-1,144*,75*
Cc1ccsc1C(=O)OCC(=O)NC1CCCCC1,11,2,12,x,63*
Clc1nnc(N/N=C/c2ccccc2)c2ccccc12,47,6,x,15,39
O=S(=O)(c1ccc(OCc2nc3ccccc3s2)c(Cl)c1)N1CCOCC1,29,5,x,66,86*
O=C(CC(SCc1ccco1)c1ccc(O)cc1)c1cccs1 (stereo not given),44,3,x,67,71*
CCCC(=O)Nc1ccc2c(c1)C(=O)N(C)C[C@H](OC)[C@H](C)CN(Cc1ccccc1F)[C@H](C)CO2,16,x,x,x,-2
O=C(Nc1ccc2c(c1)OCCO2)c1cc2sccc2n1Cc1ccccc1,-10,-6,1,14,49*
COc1cc(CCC(=O)OCc2nnc(-c3ccccc3)o2)cc(OC)c1OC,104*,1,-1,8,7
CC(=O)c1ccc(OCc2cc(C(=O)NC3CCCCC3)no2)cc1,x,5,32*,103*,x
Cc1cc(C)c(C#N)c(SCC(=O)N2CCN(Cc3ccccc3)CC2)n1,140*,0,0,x,3
C[C@@H]1CN([C@@H](C)CO)C(=O)Cc2cc(NC(=O)c3ccncc3)ccc2O[C@@H]1CN(C)Cc1ccc(-c2ccccc2)cc1,-12,x,x,x,-3
C[C@@H]1CN([C@H](C)CO)C(=O)Cc2cc(NC(=O)C3CC3)ccc2O[C@@H]1CN(C)Cc1ccc(-c2ccccc2)cc1,24,x,x,x,-3
CC=Cc1ccc2n(c1=O)C[C@H]1[C@H](CO)[C@@H](C(=O)NCc3ccccc3)N(Cc3cncnc3)[C@@H]21 (mixture of isomers),-19,x,x,x,-2
CC(C)CC(=O)NC(=S)Nc1cccc(NC(=O)c2ccccc2)c1,x,0,-1,-12,x
Cc1cc(C)n2c(Br)c(CSc3nc4ccccc4s3)nc2n1,-1,4,x,71,48*
Cc1ccc(-c2noc(COc3ccccc3C)n2)cc1,x,1,9,x,36
CCn1cnc2cc(NCc3nc4ccccc4n3C)ccc21,-1,2,0,28,17
C[C@@H]1CN([C@H](C)CO)C(=O)c2cc(NC(=O)Nc3ccc4c(c3)OCO4)ccc2O[C@@H](C)CCCCO[C@H]1CN(C)S(=O)(=O)c1cn(C)cn1,x,x,x,x,58*
Cc1cn(CCC(=O)Nc2ccc(N3CCOCC3)cc2)c2ccccc12,-4,5,16,81*,u
CC(=O)n1nc(-c2ccco2)nc1SCc1ccccc1,13,4,x,64,55*
CCOC(=O)C1CCN(C(=O)c2c(-c3c(Cl)cccc3Cl)noc2C)CC1,93*,1,-1,-13,-6
CCOC(=O)c1sc(NC(=O)c2cccs2)cc1C,-34,2,x,46,65*
N#CCC(=O)Nc1ccc(C(=O)OCC(=O)c2ccc3c(c2)OCO3)cc1,8,3,39*,69,47*
CCCCCn1ccc(=N)cc1,-20,2,x,-20,15
CCOC(=O)C1(Cc2ccccc2Cl)CCN(C(=O)c2cnccn2)CC1,2,3,12,79,67*
SMILES,Statin myotox sup,FXN GAA850 act,Wnt bcat act,MITF TRPM1 HTS,esBAF inh
C/C=C/c1cnc2c(c1)C(=O)N([C@H](C)CO)C[C@H](C)[C@H](CN(C)C(=O)C1CC1)O2,-11,x,x,x,-4
O=C(C[C@@H]1CC[C@H]2[C@@H](COC[C@H](O)CN2S(=O)(=O)c2ccccc2)O1)Nc1ccccc1,7,x,x,x,-4
CCc1cccc2c(C(=O)CN3C(=O)NC4(CCCCCC4)C3=O)c[nH]c12,-239,3,-2,102*,-22
Cn1cnc2c1c(=O)n(Cc1cccc(Br)c1)c(=O)n2C,9,0,2,x,4
O=C(N/N=C/c1ccc([N+](=O)[O-])cc1)c1cccs1,x,3,38*,x,x
Cc1noc(C)c1NC(=O)Nc1ccc2c(c1)C(=O)N([C@@H](C)CO)C[C@H](C)[C@@H](CN(C)CC1CCCCC1)O2,10,x,x,x,-4
